Reference: PubChem BioAssay (Tox21)
Records with an inconclusive call do not appear. Calls of active or inactive are those of the source. Unless noted, the call rests on the fitted dose curve.

Key:
[1] = qHTS assay to identify small molecule agonists of the sonic hedgehog signaling (Shh) pathway (AID 1259368); further: series mostly up to about 92 µM; nearly all actives have a fitted effect of over 15% in size
Summary of the method: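 NIH/3T3-derived 3T3Gli1-Luc cells carrying a stably integrated Gli1 response element–firefly luciferase reporter were plated, left 4 hr at 37 C, then given compounds in DMSO for 24 hr. Luminescence was read 30 min after adding luciferase reagent.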

[2] = qHTS assay to identify small molecule antagonists of the sonic hedgehog signaling (Shh) pathway (AID 1259369); further: nearly all actives have a fitted effect of over 45% in size
Summary of the method: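 NIH/3T3-derived 3T3Gli1-Luc cells with stably integrated Gli1-Luc reporter were preincubated 4hr at 37 C, then given compounds in DMSO plus Shh conditioned medium and incubated 24hr. Firefly luciferase luminescence read after 30min reagent at room temperature.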

[3] = biological target: Estrogen receptor beta (Homo sapiens) (UniProt Q92731); assay: qHTS assay to identify small molecule agonists of the estrogen receptor beta (ER-beta) signaling pathway (AID 1259377; active means well fitted activation curve with a large enough effect in the signal ratio in the repeat runs, not every such curve was filed as active; the % refers to the signal ratio)
Estrogen receptor beta (Homo sapiens), sequence (Q92731 whole entry, looked up): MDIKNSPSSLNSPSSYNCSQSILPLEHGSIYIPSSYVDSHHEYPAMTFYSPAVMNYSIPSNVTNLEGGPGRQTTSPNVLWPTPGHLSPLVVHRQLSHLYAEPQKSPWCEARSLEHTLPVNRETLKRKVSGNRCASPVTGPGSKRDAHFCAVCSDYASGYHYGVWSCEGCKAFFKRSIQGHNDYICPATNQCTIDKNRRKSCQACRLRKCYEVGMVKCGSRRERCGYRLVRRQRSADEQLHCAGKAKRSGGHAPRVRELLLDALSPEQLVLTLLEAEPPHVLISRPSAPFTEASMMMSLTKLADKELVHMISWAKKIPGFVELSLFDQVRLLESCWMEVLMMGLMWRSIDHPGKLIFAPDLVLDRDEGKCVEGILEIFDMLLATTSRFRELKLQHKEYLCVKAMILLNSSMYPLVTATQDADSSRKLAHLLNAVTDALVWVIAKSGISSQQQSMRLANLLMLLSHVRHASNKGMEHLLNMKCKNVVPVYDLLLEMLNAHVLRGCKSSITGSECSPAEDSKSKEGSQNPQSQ
Summary of the method: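 Reporter cells (HEK293T, ER-beta-UAS-bla) receive compounds or DMSO after a 6 hr pre-incubation. They then incubate 16 hr at 37C/5% CO2, and fluorescence from LiveBLAzer B/G substrate is measured after 2 hours at room temperature.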

[4] = biological target: Estrogen receptor beta (Homo sapiens) (UniProt Q92731); assay: qHTS assay to identify small molecule antagonists of the estrogen receptor beta (ER-beta) signaling pathway (AID 1259378; active means well fitted inhibition curve with a large enough effect in the signal ratio in the repeat runs, not every such curve was filed as active; the % refers to the signal ratio)
Summary of the method: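 Antagonist mode: compounds added to beta-lactamase reporter HEK293T ER-beta-UAS cells stimulated with E2 (1nM final), 16 hr at 37C. LiveBLAzer B/G FRET substrate, 2 hours room temperature, fluorescence read-out.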

[5] = qHTS assay to identify small molecule agonists of the androgen receptor (AR) signaling pathway in the presence of an antagonist - cell viability counter screen (AID 1259379; active means well fitted curve in the direction sought with a large enough effect in the repeat runs; an effect the other way counts as inactive or inconclusive; further: series mostly up to about 92 µM; nearly all actives have a fitted effect of over 25% in size)
Summary of the method: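 MDA-kb2 human breast carcinoma cells (stable MMTV-luciferase, AR/GR responsive) were seeded 3,000 cells/well, pre-incubated 5 hr at 37C without CO2, then given 3.0uM nilutamide and compounds at 15 concentrations for 16 hr. Viability was read by CellTiter-Fluor fluorescence.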

[6] = qHTS assay to identify small molecule agonists of the estrogen receptor beta (ER-beta) signaling pathway - cell viability counter screen (AID 1259380; active means well fitted curve in the direction sought with a large enough effect in the repeat runs; an effect the other way counts as inactive or inconclusive; further: nearly all actives have a fitted effect of over 30% in size)
Summary of the method: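 ER-beta-UAS-bla HEK293T cells in medium with 2% charcoal-stripped FBS were preincubated 6 hr at 37C, dosed with compound in DMSO for 16 hr, then after the bla read, CellTiter-Glo was added for 30 min at room temperature; luminescence recorded.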

[7] = qHTS assay to identify small molecule antagonists of the estrogen receptor beta (ER-beta) signaling pathway - cell viability counter screen (AID 1259382; active means well fitted curve in the direction sought with a large enough effect in the repeat runs; an effect the other way counts as inactive or inconclusive;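 further: HEK293T cells carrying ER-beta-UAS-bla reporter stimulated with estradiol; series mostly up to about 92 µM; nearly all actives have a fitted effect of over 55% in size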)
Summary of the method: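 ER-beta-UAS-bla HEK293T cells (2,000/well, 2% charcoal-stripped FBS) were pre-incubated 6 hr at 37C, then given compound plus 1nM final 17-beta-estradiol for 16 hr. Viability was read in the same wells by CellTiter-Glo luminescence after 30 min at room temperature.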

[8] = biological target: Estrogen receptor (Homo sapiens) (UniProt P03372); assay: qHTS assay to identify small molecule agonists of the estrogen receptor alpha (ER-alpha) signaling pathway in the presence of an antagonist (AID 1259383); further: top concentration of the series differs between compounds; nearly all actives have a fitted effect of over 15% in size
Estrogen receptor (Homo sapiens), sequence (P03372 whole entry, looked up): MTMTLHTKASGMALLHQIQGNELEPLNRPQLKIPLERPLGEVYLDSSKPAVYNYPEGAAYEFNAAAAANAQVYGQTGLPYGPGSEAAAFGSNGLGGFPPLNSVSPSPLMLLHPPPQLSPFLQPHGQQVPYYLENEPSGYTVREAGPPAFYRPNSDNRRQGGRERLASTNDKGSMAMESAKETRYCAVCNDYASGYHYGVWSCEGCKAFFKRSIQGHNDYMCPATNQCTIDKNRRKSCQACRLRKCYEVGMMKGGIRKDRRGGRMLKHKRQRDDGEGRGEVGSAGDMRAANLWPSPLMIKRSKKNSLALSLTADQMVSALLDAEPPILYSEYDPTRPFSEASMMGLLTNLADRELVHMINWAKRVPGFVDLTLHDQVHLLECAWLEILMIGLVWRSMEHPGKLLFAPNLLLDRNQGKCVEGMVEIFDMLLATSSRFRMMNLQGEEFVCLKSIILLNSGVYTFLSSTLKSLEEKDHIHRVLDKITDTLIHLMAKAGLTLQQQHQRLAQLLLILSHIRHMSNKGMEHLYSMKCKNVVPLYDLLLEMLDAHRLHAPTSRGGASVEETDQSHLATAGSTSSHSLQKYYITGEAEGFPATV
Summary of the method: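 VM7Luc4E2 cells (endogenous full-length ER-alpha, 4×ERE-luciferase) were precultured 5 days in phenol red-free medium with 10% charcoal-stripped FBS, given 10.0nM ICI-182,780 (final), then treated with compounds at 15 concentrations for 22hr at 37C; luminescence read with ONE-Glo.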

[9] = qHTS assay to identify small molecule agonists or antagonists of the thyroid stimulating hormone receptor (TSHR) signaling pathway - wild type cell line counter screen (AID 1259384)
Summary of the method: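 Counter screen in untransfected Hek293: compounds (15-point titration, triplicate) plus phosphodiesterase inhibitor Ro20-1724 added after 18 h plating; 30 min RT. Intracellular cAMP via competitive d2/cryptate immunoassay, 1 h incubation.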

[10] = biological target: Thyrotropin receptor (Homo sapiens) (UniProt P16473); assay: qHTS assay to identify small molecule antagonists of the thyroid stimulating hormone receptor (TSHR) signaling pathway (AID 1259385); further: nearly all actives have a fitted effect of over 20% in size
Thyrotropin receptor (Homo sapiens), sequence (P16473 whole entry, looked up): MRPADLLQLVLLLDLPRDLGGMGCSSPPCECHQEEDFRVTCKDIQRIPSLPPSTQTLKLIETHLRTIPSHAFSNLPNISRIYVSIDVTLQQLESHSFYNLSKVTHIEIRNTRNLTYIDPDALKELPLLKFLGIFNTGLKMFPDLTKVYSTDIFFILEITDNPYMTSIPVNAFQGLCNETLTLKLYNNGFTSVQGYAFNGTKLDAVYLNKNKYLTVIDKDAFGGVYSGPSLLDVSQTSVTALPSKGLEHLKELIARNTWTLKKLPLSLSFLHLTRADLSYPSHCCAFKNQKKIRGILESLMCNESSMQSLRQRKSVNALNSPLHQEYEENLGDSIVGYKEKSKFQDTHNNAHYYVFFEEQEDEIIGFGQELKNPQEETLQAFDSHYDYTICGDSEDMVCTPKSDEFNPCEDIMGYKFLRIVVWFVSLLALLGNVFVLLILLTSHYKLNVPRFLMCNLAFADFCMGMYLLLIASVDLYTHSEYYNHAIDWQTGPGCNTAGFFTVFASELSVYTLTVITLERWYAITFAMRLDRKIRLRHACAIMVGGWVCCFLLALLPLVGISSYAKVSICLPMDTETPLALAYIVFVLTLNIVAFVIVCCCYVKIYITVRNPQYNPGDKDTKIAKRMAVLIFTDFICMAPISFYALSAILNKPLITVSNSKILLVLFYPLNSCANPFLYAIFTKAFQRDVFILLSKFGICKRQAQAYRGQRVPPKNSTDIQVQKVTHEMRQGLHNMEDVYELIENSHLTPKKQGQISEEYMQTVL
Summary of the method: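 Antagonist mode: compound-treated TSHR-expressing HEK293 cells were stimulated with 1.5 ng/mL TSH (final) in presence of Ro20-1724 for 30 min at RT. HTRF cAMP detection after 1 h; each compound tested at 15 concentrations, triplicate.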

[11] = biological target: Progesterone receptor (Homo sapiens) (UniProt P06401); assay: qHTS assay to identify small molecule agonists of the progesterone receptor (PR) signaling pathway (AID 1346784); further: nearly all actives have a fitted effect of over 30% in size
Progesterone receptor (Homo sapiens), sequence (P06401 whole entry, looked up): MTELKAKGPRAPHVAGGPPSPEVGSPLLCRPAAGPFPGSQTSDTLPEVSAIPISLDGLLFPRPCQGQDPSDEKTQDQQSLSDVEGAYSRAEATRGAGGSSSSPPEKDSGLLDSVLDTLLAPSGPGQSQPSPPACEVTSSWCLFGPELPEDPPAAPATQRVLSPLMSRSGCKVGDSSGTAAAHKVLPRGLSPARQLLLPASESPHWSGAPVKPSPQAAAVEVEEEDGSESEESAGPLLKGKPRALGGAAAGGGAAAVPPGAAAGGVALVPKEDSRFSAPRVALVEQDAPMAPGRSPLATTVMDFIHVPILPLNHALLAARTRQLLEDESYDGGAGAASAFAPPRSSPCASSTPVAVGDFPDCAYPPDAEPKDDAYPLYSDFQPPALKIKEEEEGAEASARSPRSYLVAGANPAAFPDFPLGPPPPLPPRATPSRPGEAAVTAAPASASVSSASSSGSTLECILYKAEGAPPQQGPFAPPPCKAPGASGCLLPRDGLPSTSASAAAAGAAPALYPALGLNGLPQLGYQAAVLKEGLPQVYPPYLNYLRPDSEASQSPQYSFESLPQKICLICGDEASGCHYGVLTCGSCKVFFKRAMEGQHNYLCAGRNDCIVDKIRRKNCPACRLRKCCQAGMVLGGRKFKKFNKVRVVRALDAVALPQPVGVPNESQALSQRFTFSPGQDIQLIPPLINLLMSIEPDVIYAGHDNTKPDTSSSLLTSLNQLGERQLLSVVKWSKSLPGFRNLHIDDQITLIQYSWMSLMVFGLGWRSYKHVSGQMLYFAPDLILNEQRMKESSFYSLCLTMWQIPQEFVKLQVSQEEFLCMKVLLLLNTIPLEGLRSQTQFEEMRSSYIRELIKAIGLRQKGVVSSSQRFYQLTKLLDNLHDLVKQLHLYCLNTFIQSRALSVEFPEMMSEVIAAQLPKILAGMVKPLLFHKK
Summary of the method: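 Reporter assay, GripTite PR-UAS-bla HEK 293T cells: 16 hr exposure to DMSO-dissolved compounds at 37C, 5% CO2, in steroid-depleted (2% charcoal-stripped FBS) medium; beta-lactamase measured by FRET fluorescence.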

[12] = biological target: Progesterone receptor (Homo sapiens) (UniProt P06401); assay: qHTS assay to identify small molecule antagonists of the progesterone receptor (PR) signaling pathway (AID 1346795; active means well fitted inhibition curve with a large enough effect in the signal ratio in the repeat runs, not every such curve was filed as active; the % refers to the signal ratio)
Summary of the method: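 Stimulus R5020 at 1 nM final; cells HEK293T PR-UAS-bla; medium with 2% charcoal-stripped FBS; compound exposure 16 hr at 37C, 5% CO2; detection by FRET beta-lactamase substrate, 2 hr, room temperature.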

[13] = qHTS assay to identify small molecule antagonists of the progesterone receptor (PR) signaling pathway - cell viability counter screen (AID 1346798; active means well fitted curve in the direction sought with a large enough effect in the repeat runs; an effect the other way counts as inactive or inconclusive; further: series mostly up to about 92 µM; nearly all actives have a fitted effect of over 50% in size)
Summary of the method: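 In the same plates used for the beta-lactamase readout, cell viability of compound- and R5020-treated PR-UAS-bla HEK293T cells (16 hr, 37C) was assessed by CellTiter-Glo luminescence.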

[14] = qHTS assay to identify small molecule agonists of the progesterone receptor (PR) signaling pathway - cell viability counter screen (AID 1346799); further: nearly all actives have a fitted effect of over 45% in size
Summary of the method: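 Multiplexed viability read: CellTiter-Glo luminescence, 30 min RT, following LiveBLAzer FRET measurement on PR-UAS-bla HEK293T cells exposed to compounds 16 hr.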

[15] = qHTS assay to identify small molecule antagonists of the TGF-beta/Smad signaling pathway - cell viability counter screen (AID 1346824; active means well fitted curve in the direction sought with a large enough effect in the repeat runs; an effect the other way counts as inactive or inconclusive; further: nearly all actives have a fitted effect of over 50% in size)
Summary of the method: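 Cytotoxicity counter-screen run in the same wells as the beta-lactamase Smad reporter read: CellTiter-Glo luminescence after 30 min at room temperature. HEK 293T SBE-bla cells had 5 hr compound exposure at 37 C with TGF-beta1 (0.25 ng/mL stock).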

[16] = qHTS assay to identify small molecule agonists of the TGF-beta/Smad signaling pathway (AID 1346859; active means well fitted activation curve with a large enough effect in the signal ratio in the repeat runs, not every such curve was filed as active; the % refers to the signal ratio; further: series mostly up to about 77 µM)
Summary of the method: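 Screening used HEK 293T SBE-bla cells at 4,000/well. Test agents: 5 hr, 37 C. Detection: FRET substrate, 2 hr RT, then excitation 405 nm with emissions at 460 and 530 nm.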

[17] = qHTS assay to identify small molecule agonists of the TGF-beta/Smad signaling pathway - cell viability counter screen (AID 1346829; active means well fitted curve in the direction sought with a large enough effect in the repeat runs; an effect the other way counts as inactive or inconclusive; further: top concentration of the series differs between compounds; nearly all actives have a fitted effect of over 45% in size)
Summary of the method: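 In parallel with the Smad reporter read, viability of HEK 293T cells stably carrying SBE-bla is quantified by ATP luminescence following 5 hr compound treatment.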

[18] = biological target: Thyrotropin-releasing hormone receptor (Homo sapiens) (UniProt P34981); assay: qHTS assay to identify small molecule antagonists of the thyrotropin-releasing hormone receptor (TRHR) signaling pathway (AID 1346877; active means well fitted inhibition curve with a large enough effect in the repeat runs, not every such curve was filed as active; further: series mostly up to about 51 µM)
Thyrotropin-releasing hormone receptor (Homo sapiens), sequence (P34981 whole entry, looked up): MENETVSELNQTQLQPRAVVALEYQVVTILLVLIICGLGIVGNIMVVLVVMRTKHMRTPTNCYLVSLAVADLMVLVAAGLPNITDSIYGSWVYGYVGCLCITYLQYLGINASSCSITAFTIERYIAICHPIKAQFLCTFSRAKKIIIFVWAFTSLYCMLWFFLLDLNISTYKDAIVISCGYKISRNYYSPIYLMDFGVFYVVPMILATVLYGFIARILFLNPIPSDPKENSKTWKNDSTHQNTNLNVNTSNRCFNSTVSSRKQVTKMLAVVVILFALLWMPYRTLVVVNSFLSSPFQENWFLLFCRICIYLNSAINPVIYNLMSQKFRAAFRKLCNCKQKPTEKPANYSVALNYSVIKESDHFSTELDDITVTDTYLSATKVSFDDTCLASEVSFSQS
Summary of the method: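 TRHR-expressing HEK293 cells were seeded, cultured 18 h at 37 °C, then loaded with calcium dye for 2 h. Compounds were pre-incubated 5 min at room temperature before 1 nM TRH (final) was added, and kinetic fluorescence was recorded for 3 min.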

[19] = qHTS assay to identify small molecule agonists of the estrogen receptor alpha (ER-alpha) signaling pathway in the presence of an antagonist - cell viability counter screen (AID 1259386; active means well fitted curve in the direction sought with a large enough effect in the repeat runs; an effect the other way counts as inactive or inconclusive;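 further: series mostly up to about 92 µM; cells exposed to compounds for 22 h at 37 °C before the viability read; nearly all actives have a fitted effect of over 30% in size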)
Summary of the method: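 VM7Luc4E2 cells (endogenous full-length ER-alpha, 4×ERE-luciferase) were held 5 days in phenol red-free medium with 10% charcoal-stripped FBS, plated, then given 10.0nM ICI-182,780 and compounds at 15 concentrations for 22hr at 37C; viability read by CellTiter-Fluor fluorescence.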

[20] = biological target: Androgen receptor (Homo sapiens) (UniProt P10275); assay: qHTS assay to identify small molecule agonists of the androgen receptor (AR) signaling pathway in the presence of an antagonist (AID 1259381); further: nearly all actives have a fitted effect of over 15% in size
Androgen receptor (Homo sapiens), sequence (P10275 whole entry, looked up): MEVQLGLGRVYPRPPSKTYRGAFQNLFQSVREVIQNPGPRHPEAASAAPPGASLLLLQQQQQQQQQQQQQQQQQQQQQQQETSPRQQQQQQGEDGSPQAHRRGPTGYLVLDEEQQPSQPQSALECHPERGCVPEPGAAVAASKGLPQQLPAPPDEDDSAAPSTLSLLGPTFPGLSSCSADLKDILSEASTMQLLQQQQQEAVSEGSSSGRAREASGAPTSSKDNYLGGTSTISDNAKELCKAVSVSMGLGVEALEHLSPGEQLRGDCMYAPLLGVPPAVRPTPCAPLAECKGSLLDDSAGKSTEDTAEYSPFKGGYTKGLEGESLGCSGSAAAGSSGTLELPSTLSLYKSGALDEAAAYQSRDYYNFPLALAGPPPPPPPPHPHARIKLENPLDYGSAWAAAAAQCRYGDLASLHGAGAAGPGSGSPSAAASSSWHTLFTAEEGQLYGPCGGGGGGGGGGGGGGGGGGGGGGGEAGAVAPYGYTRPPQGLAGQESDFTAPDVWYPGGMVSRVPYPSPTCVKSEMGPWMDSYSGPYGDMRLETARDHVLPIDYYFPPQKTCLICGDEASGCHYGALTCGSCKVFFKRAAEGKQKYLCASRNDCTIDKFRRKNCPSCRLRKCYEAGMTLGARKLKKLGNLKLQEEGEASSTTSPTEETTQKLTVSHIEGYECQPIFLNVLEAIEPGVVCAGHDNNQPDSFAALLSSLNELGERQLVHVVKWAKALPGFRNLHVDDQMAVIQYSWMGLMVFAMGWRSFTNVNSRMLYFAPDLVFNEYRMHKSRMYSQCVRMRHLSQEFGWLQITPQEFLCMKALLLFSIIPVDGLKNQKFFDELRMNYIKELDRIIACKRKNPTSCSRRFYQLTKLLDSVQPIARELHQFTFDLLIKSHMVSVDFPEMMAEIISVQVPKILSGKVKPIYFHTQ
Summary of the method: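 MDA-kb2 human breast carcinoma cells carrying an MMTV-luciferase reporter (AR- and GR-responsive) were treated with compounds at 15 concentrations plus 3.0uM final nilutamide for 16hr at 37C without CO2; luminescence was read after ONE-Glo addition.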
On the % scale 0 is the no-effect control and ±100 the full control effect.

C1CN(CCOCCN2CCOCC2)CCO1
inactive: outcome [1] | Potency [2] | outcome [3] | outcome [4] | Potency [5] | Potency [6] | Potency [7] | Potency [8] | outcome [9] | Potency [10] | Potency [11] | Potency [12] | Potency [13] | Potency [14] | Potency [15] | outcome [16]

c1ccc([C@H]2CN3CCSC3=N2)cc1
inactive: outcome [1] | Potency [2] | outcome [3] | outcome [4] | Potency [5] | Potency [6] | Potency [7] | Potency [8] | outcome [9] | Potency [10] | Potency [11] | Potency [12] | Potency [13] | Potency [15] | outcome [17] | outcome [16] | outcome [18]

C[C@H](NC(CCc1ccccc1)C(=O)O)C(=O)N1CCC[C@H]1C(=O)O (stereo partly specified)
inactive: outcome [1] | Potency [2] | outcome [3] | outcome [4] | Potency [5] | Potency [6] | Potency [7] | Potency [8] | outcome [9] | Potency [10] | Potency [19] | Potency [11] | Potency [12] | Potency [13] | Potency [14] | Potency [15] | outcome [17] | outcome [16] | outcome [18]

CC(C)(CC(=O)O)C(=O)O
inactive: outcome [1] | Potency [2] | outcome [3] | outcome [4] | Potency [5] | Potency [6] | Potency [20] | Potency [7] | Potency [8] | outcome [9] | Potency [10] | Potency [19] | Potency [11] | Potency [13] | Potency [14] | Potency [15] | outcome [17] | outcome [16]

CC(=O)Nc1ccc(S(N)(=O)=O)cc1
inactive: outcome [1] | Potency [2] | outcome [3] | outcome [4] | Potency [5] | Potency [6] | Potency [20] | Potency [7] | Potency [8] | outcome [9] | Potency [10] | Potency [19] | Potency [11] | Potency [13] | Potency [14] | outcome [17] | outcome [16] | outcome [18]

CCn1nc(C(=O)O)c(=O)c2cc3c(cc21)OCO3
inactive: outcome [1] | Potency [2] | outcome [3] | outcome [4] | Potency [5] | Potency [6] | Potency [20] | Potency [7] | Potency [8] | outcome [9] | Potency [10] | Potency [19] | Potency [11] | Potency [12] | Potency [13] | Potency [14] | Potency [15] | outcome [17] | outcome [16]

CCCCCCCCCCCCCC=O
inactive: activity change [1] -0.008% [at 8.39 µM] | activity change, negative = inhibition [2] 13.4% [at 8.39 µM] | activation [3] 5.64% [at 8.39 µM] | activity, negative = inhibition [4] -23.6% [at 8.39 µM] | activity change, negative = cytotoxicity [5] -0.261% [at 8.39 µM] | activity change, negative = cytotoxicity [6] -3.43% [at 8.39 µM] | activity change, negative = cytotoxicity [7] -3.46% [at 8.39 µM] | activation [8] -0.924% [at 8.39 µM] | cAMP activity change [9] 0.631% [at 8.39 µM] | activity change, negative = inhibition [10] -5.31% [at 8.39 µM] | activity change, negative = cytotoxicity [19] 2.15% [at 8.39 µM] | activation [11] -0.302% [at 8.39 µM] | activity change, negative = inhibition [12] 6.1% [at 8.39 µM] | activity change, negative = cytotoxicity [13] 2% [at 8.39 µM] | activity change, negative = cytotoxicity [14] 5.7% [at 8.39 µM] | viability change, negative = cytotoxic [15] 6.5% [at 6.97 µM] | activity change, negative = cytotoxicity [17] 12.8% [at 6.97 µM] | activation [16] -2.78% [at 6.97 µM] | activity, negative = inhibition [18] -5.43% [at 4.65 µM]
